Results published in the supplement of paper PMC6555819.

tested on: PPARg:RXRa 30nM:10nM, anti-RXR (NR concentration 30 nM, RXRa partner concentration 10 nM); assay: PBM binding z-score (relative to random genomic background probes); higher = stronger binding; sequences stand for … in GC…GCGATTGACAGCGTAGAATGAAGG
How it was run: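 Custom Agilent 4×180K protein-binding microarrays carried double-stranded probes, each with a 34-nt variable region. These regions held direct-repeat seeds, single-nucleotide variants, half-site ablations and random human genomic background sequences. Ligand-free nuclear receptor dimers were incubated on the arrays for 1 h, antibodies against each partner (one per run) detected binding, and scanned fluorescence was regression-normalized. Binding z-scores take the random background probes as reference.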

Row | Sequence | PBM binding z-score
1 | TGTCAAAGTTCAAAGGTAATGTAAGTATCCACAC | 5.63
2 | GCTTGTAGATCTAGGTTAAGAAAGACTAAGCTAA | 0.267
3 | TCTAGTTGGTCACGGAGGTCACATACGACGGGTA | 3.8
4 | TGAATGAGGTTAAAGATCAGCGAACGTGGCGTCG | 5.47
5 | TCTTGTACATCAATAGAGGTTAAGAAAGTGCGCT | 3.01
6 | GGAACGCGGGCAAGTTGATAGCAGAGTTTGATGG | -0.573
7 | AGTCAAAGTTCAGGACGAGGTAACGGAAAGCACG | 1.83
8 | ACAGACAGGTGAGAGAAGGTAACTCAGCTGGACG | 0.0838
9 | TCATATAGGTAAATGCTAGGGGAAAGTCCGATCT | 3.88
10 | CCTTACGGGTCACTCCAGGTTATTGCATCGGAGT | 1.08
11 | GCAGACAGGAGAAACGCAGGTAACTCAGGGTGGC | -0.781
12 | CCGAGTACGTTATGGGGCATTCAGGCAACGGTGA | -0.465
13 | TCGAGTAGGCTAGTCGGGGCATTCAGCCAACATA | 0.911
14 | CCAGACAGGTGAAAGGTAACTCAGTCTGGTACGC | 4.26
15 | CTCGAAAGGTCGGTTGAGGTGAGGATACGGATAA | 0.294
16 | TTACCAAGGTGAAGGTAGTTGATCCCTCTGTAGA | 0.219
17 | CCGACCGGGGCATAAGGTTACCATAAGCCAGCCC | -0.188
18 | CATACAGGGTCAGCTCGGCCAGAGTAGGGACGGC | 0.565
19 | ACTTGTTGGTCAGCTGAGGTCACACACAATTCGG | 0.673
20 | CCTGCTAGGTAATGGTCAGCTAATCTACAGTATG | -0.225
21 | CGTCCAGGGTCATAGGAGGTCAGTGAAGACAGAT | 2.38
22 | CCTTACGGTTCACTCCAGGTTATAGCATCGGAGT | 0.224
